Experimental data taken from PubChem BioAssay.
Calls of active or inactive are those of the source.

What was measured:
[1] = binders of probe aFSTL3 on microarray, primary screen, stem cell growth factor project, biochemical, small-molecule microarray, fluorescence 635/667 (AID 1064); details: higher = more signal;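 also: measures binding of the biotinylated anti-FSTL3 antibody to printed compounds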
[2] = binders from COS7 lysate, DM2A8 probe, primary screen, torsin A project, cell lysate, small-molecule microarray, fluorescence 635/667 (AID 1065); details: higher = more signal, COS7 lysate expressing mutant human TOR1A
[3] = binders of probe aFGF2 on microarray, primary screen, stem cell growth factor project, biochemical, small-molecule microarray, fluorescence 635/667 (AID 1067); details: higher = more signal;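 also: measures binding of biotinylated aFGF2 protein to printed compounds on slides; z-score merges feature fluorescence and signal-to-noise across triplicate slides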
[4] = binders of probe aFGF10 on microarray, primary screen, stem cell growth factor project, biochemical, small-molecule microarray, fluorescence 635/667 (AID 1071); details: higher = more signal;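 also: score merges 667 nm spot intensity and signal to noise from triplicate slides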
[5] = target: Neurogenic locus notch homolog protein 2 (Homo sapiens) (UniProt Q04721); assay: Notch2 binders on small-molecule microarrays, primary screen, biochemical, small-molecule microarray, 635 nm fluorescence, stem cell growth factors (AID 1073); details: Notch2 binding, higher = more signal
[6] = target: Pro-neuregulin-1, membrane-bound isoform (Homo sapiens) (UniProt Q02297); assay: NRG1 binders on small-molecule microarrays, primary screen, psychiatric disease protein project, biochemical, small-molecule microarray, fluorescence 635/667 (AID 1075); details: NRG1 binding, 635 nm fluorescence, higher = more signal;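 also: score combines 667 nm spot fluorescence with signal to noise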
[7] = tested on: Neuregulin-1 EGF-like domain; assay: binders of neuregulin-1 EGF-like domain, primary screen, biochemical, small-molecule microarray, 635 nm fluorescence (AID 1081); details: small-molecule microarray binding, higher = more signal;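 also: binding of the protein to compounds printed on small-molecule microarray slides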
[8] = FRG1 promoter luciferase signal modulators, primary screen, FRG1 inhibition for FSHD, cell-based, C2C12 myotubes, firefly/Renilla luciferase, luminescence (AID 1084); details: higher = more signal, called active from +8 up or from −8 down
[9] = binders of probe aFST on microarray, primary screen, stem cell growth factor project, biochemical, small-molecule microarray, fluorescence 635/667 (AID 1086); details: higher = more signal;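 also: score merges 667 nm fluorescence with signal-to-noise of each printed compound spot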
[10] = binders of probe aHhip on microarray, primary screen, stem cell growth factor project, biochemical, small-molecule microarray, fluorescence 635/667 (AID 1087); details: higher = more signal;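 also: score merges spot fluorescence at 667nm with spot signal to noise ratio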
[11] = tested on: PRMT1 (protein arginine N-methyltransferase 1); assay: PRMT1 binders on small-molecule microarrays, primary screen, biochemical, small-molecule microarray, 635 nm fluorescence (AID 1088); details: small-molecule microarray binding, higher = more signal;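 also: binding of Prmt1 protein to compounds spotted on small-molecule microarray slides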
[12] = yeast growth modulation, basal conditions, primary screen, YJM789 clinical isolate, OD600, 24 h (AID 1089);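 also: growth of clinical yeast isolate S. cerevisiae YJM 789 seeded 1000 cells per well; test concentration not given here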; details: S. cerevisiae YJM789 growth, higher = more signal, called active from +8 up or from −8 down
[13] = fission yeast growth modulation, primary screen, strain 972, OD600, 24 h, no modulator (AID 1090);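 also: basal condition with compound alone and no growth modifier present; test concentration not given here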; details: S. pombe 972 growth, higher = more signal, called active from +8 up or from −8 down
[14] = S. cerevisiae growth modulation with rapamycin, primary screen, strain BY4716, OD600, 96 h (AID 1091); details: higher = more signal, called active from +8 up or from −8 down; also: test concentration not given here
[15] = target: Torsin-1A-interacting protein 2 (Homo sapiens) (UniProt Q8NFQ8); assay: LULL1 binders on small-molecule microarray, primary screen, cell lysate, human LULL1 lysate, 635/667 nm fluorescence (AID 1092); details: hLULL1 lysate binding, 635 nm fluorescence, higher = more signal;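 also: probe is lysate of COS7 cells overexpressing human LULL1; score merges per-feature 667 nm fluorescence with signal-to-noise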
[16] = E. coli growth modulation, two-sided OD650, primary screen, E. coli filamentation project, strain DRC41, 24 h (AID 1093); details: OD650, 24 h, higher = more signal, called active from +8 up or from −8 down;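 also: MC1000 strain lacking acrAB efflux and sulA so SOS filamentation is blocked; test concentration not given here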
[17] = small-molecule microarray binders of probe aLefty2, primary screen, biochemical, biotinylated probe, 635/667 nm fluorescence (AID 1094); details: higher = more signal;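 also: score merges spot fluorescence near 667 nm with spot signal-to-noise ratio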
[18] = tested on: Noggin (protein binding on small-molecule microarray); assay: Noggin binders on small-molecule microarray, primary screen, biochemical, 635/667 nm fluorescence (AID 1095); details: 635 nm fluorescence, higher = more signal;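 also: score merges 667 nm feature fluorescence with signal to noise over triplicate slides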
[19] = target: Neurogenic locus notch homolog protein 3 (Homo sapiens) (UniProt Q9UM47); assay: NOTCH3 binders on small-molecule microarray, primary screen, biochemical, 635/667 nm fluorescence (AID 1096); details: NOTCH3 binding, 635 nm fluorescence, higher = more signal
[20] = small-molecule microarray binders of probe aEGFR, primary screen, biochemical, biotinylated probe, 635/667 nm fluorescence (AID 1097); details: higher = more signal;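 also: probe is a biotinylated anti-EGFR antibody binding compounds printed on slides; score combines fluorescence near 667 nm and signal to noise of each spot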

Neurogenic locus notch homolog protein 2 (Homo sapiens), sequence (Q04721 whole entry, looked up, canonical isoform): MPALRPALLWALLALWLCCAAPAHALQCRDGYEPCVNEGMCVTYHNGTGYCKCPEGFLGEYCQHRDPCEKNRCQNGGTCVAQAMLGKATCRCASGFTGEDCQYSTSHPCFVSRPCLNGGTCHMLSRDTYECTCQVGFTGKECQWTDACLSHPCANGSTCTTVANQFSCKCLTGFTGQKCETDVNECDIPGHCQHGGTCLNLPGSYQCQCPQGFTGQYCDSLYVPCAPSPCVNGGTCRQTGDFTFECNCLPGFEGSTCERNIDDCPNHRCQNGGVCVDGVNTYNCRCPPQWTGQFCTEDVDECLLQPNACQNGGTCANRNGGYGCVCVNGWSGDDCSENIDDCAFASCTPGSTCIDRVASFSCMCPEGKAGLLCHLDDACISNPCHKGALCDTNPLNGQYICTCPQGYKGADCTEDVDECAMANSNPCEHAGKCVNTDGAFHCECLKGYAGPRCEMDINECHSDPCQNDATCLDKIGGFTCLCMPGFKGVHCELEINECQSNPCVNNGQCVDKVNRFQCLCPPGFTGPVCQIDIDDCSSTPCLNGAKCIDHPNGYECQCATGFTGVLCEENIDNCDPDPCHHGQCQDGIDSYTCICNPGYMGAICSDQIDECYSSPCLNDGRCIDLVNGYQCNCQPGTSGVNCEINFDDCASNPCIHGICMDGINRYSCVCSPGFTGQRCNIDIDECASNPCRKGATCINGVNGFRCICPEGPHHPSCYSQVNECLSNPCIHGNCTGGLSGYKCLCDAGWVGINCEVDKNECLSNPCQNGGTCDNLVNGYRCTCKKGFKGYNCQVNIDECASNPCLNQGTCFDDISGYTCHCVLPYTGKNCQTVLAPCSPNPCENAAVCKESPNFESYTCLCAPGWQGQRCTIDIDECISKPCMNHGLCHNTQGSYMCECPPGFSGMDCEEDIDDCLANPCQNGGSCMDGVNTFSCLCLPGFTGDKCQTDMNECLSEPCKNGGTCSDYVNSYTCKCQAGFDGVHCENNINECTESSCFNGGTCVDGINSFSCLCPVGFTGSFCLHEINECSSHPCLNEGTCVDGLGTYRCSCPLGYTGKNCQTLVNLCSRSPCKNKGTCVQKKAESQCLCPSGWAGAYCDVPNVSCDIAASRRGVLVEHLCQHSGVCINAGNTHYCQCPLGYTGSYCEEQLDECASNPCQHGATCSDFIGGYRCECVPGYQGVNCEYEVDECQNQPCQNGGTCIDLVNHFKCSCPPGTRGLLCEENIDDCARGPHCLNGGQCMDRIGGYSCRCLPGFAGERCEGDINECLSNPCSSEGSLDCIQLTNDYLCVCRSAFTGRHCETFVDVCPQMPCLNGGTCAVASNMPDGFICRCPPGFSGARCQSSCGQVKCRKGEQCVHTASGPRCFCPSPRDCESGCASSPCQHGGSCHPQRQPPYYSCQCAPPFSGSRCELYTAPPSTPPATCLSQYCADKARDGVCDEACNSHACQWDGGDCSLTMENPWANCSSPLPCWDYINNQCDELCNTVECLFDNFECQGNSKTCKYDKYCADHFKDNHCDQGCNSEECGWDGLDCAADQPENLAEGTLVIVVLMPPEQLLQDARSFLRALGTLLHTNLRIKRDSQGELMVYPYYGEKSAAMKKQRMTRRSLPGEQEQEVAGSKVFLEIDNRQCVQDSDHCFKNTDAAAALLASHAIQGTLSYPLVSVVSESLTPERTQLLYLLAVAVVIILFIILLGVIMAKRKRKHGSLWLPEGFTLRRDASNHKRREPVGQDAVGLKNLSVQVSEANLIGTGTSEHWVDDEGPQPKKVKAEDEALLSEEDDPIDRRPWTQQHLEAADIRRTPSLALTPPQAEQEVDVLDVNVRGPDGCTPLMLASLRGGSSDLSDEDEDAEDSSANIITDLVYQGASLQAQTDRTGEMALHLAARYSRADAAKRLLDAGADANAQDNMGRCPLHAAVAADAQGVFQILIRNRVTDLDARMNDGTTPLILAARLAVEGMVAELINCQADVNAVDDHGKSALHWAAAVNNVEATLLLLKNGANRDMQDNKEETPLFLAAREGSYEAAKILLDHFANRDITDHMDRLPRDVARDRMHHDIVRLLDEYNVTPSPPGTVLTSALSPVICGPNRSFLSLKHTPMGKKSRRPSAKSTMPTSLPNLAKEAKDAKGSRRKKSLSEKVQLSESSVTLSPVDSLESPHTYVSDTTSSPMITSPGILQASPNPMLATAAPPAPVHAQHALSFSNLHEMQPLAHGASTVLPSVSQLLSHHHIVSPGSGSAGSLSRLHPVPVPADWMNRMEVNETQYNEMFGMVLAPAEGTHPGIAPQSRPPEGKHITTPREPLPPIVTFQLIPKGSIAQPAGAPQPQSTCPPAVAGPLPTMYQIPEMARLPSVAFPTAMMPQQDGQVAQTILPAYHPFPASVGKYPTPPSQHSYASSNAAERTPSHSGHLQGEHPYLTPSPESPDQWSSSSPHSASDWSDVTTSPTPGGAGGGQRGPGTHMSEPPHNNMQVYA
Neurogenic locus notch homolog protein 3 (Homo sapiens), sequence (Q9UM47 whole entry, looked up): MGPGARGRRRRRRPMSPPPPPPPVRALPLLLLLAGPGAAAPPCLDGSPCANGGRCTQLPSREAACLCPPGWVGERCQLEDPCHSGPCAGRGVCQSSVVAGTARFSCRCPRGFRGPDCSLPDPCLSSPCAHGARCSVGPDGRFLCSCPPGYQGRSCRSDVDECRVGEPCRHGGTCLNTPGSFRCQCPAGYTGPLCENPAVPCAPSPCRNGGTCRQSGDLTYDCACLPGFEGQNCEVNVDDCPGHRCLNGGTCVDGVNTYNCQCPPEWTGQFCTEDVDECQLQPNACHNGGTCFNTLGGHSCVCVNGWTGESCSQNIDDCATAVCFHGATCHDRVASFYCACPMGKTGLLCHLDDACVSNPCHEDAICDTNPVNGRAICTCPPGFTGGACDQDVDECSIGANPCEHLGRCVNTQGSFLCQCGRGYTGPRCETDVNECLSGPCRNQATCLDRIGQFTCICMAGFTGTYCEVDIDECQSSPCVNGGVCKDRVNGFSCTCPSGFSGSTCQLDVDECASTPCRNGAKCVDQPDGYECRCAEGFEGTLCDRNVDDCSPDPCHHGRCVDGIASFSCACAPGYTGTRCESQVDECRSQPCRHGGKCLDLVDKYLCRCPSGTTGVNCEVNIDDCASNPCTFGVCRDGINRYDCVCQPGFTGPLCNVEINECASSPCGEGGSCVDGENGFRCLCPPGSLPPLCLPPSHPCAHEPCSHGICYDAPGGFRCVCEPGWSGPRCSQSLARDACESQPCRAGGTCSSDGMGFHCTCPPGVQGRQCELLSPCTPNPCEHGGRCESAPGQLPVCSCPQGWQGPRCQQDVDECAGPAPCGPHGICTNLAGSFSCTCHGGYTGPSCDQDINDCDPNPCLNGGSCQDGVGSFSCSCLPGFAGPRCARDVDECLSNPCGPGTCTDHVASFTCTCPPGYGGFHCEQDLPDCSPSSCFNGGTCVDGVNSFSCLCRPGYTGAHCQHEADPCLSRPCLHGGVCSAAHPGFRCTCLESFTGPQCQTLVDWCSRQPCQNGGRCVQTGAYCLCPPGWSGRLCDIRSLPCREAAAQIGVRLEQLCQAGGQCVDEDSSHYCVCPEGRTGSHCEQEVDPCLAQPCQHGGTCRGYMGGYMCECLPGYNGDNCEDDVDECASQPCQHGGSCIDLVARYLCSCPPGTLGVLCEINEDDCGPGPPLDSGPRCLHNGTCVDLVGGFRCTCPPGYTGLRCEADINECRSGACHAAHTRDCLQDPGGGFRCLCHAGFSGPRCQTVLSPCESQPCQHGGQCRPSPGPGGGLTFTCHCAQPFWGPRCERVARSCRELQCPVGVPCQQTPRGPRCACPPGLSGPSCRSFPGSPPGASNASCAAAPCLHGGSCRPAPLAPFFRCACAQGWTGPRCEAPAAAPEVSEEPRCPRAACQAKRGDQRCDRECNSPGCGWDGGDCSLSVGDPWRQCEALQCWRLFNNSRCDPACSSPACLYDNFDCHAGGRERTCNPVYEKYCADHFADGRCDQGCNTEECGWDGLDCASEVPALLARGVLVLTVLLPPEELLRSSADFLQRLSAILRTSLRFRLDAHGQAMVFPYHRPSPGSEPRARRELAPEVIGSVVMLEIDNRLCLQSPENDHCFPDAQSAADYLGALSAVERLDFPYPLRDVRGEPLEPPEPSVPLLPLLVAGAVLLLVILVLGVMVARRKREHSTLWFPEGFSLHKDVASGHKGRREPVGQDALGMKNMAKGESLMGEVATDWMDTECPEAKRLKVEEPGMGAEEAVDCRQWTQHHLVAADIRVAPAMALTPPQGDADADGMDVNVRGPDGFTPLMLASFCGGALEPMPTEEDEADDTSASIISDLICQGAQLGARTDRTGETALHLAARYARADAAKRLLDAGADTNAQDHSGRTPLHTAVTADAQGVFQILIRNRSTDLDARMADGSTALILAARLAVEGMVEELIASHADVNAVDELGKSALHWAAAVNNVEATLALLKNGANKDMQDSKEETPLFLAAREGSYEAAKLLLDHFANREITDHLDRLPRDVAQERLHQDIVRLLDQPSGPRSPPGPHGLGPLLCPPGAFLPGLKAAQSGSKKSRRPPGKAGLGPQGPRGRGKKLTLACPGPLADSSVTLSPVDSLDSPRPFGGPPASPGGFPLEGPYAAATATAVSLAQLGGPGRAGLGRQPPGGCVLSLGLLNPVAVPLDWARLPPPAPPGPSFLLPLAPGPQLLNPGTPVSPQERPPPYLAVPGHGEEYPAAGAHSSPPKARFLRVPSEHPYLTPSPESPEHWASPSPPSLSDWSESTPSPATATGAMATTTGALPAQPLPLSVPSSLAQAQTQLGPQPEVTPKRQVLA

Compound	composite z-score [1]	composite z-score [2]	composite z-score [3]	composite z-score [4]	composite z-score [5]	composite z-score [6]	composite z-score [7]	z-score [8]	composite z-score [9]	composite z-score [10]	composite z-score [11]	z-score [12]	z-score [13]	z-score [14]	composite z-score [15]	z-score [16]	composite z-score [17]	composite z-score [18]	composite z-score [19]	composite z-score [20]
CCC(CC)C(O)C1C=CC2C(=O)N(c3ccccc3)C(=O)C2N1Nc1ccc(C(C)C)cc1 (stereo not given)	0.251	-0.207	0.0495	0.687	1.64	1.23	1.28	-0.963 (inactive)	1.21	-0.195	1.43	0.727 (inactive)	0.065 (inactive)	1.23 (inactive)	3.12	-0.63 (inactive)	0.0659	0.152	1.03	0.118
COCCOC(=O)N1C(=O)[C@@]2(c3cc(C#Cc4ccc(OC)cc4)ccc31)[C@H](C(=O)Nc1nc3ccccc3s1)[C@H]1C(=O)O[C@H](c3ccccc3)[C@H](c3ccccc3)N1[C@@H]2c1ccc(O)cc1	0.0683	-0.164	0.0289	0.445	1.06	1.19	1.22	2.65 (inactive)	0.286	0.282	1.55	0.903 (inactive)	0.842 (inactive)	1.16 (inactive)	2.74	1.57 (inactive)	-0.0071	1.55	1.08	0.213
C=C(/C(=C/C[C@H](OC(C)=O)c1cccc(OCCO)c1)c1cnc2ccccc2c1)C(C)C	-0.104	0.21	-0.108	0.459	1.56	0.35	0.914	-0.127 (inactive)	-0.241	-0.0618	0.684	1.9 (inactive)	-0.3 (inactive)	1.35 (inactive)	1.03	0.172 (inactive)	-0.0888	0.608	0.778	0.386
CC(C)C(=C=CC[C@H](O)c1cccc(OCCO)c1)C[C@H](O)c1cc(Cl)cc(Cl)c1O	-0.205	-0.178	-0.116	0.792	-0.022	0.462	0.827	0.209 (inactive)	0.53	0.0722	1.03	0.834 (inactive)	-1.06 (inactive)	-0.129 (inactive)	2.37	0.236 (inactive)	-0.114	0.665	0.964	-0.0626
COCCOC(=O)N1C(=O)[C@@]2(c3cc(C#Cc4ccc(OC)cc4)ccc31)[C@H](C(=O)Nc1nc3ccccc3s1)[C@H]1C(=O)O[C@H](c3ccccc3)[C@H](c3ccccc3)N1[C@@H]2c1ccc(OCCO)cc1	-0.51	0.661	-0.0569	0.784	1.21	0.138	1.11	4.61 (inactive)	0.632	-0.0618	1.56	3.34 (inactive)	2.1 (inactive)	4.58 (inactive)	1.02	0.575 (inactive)	-0.0699	1.54	1.13	0.0311
COC(=O)[C@@]1(Cc2ccc(F)cc2)[C@H]2c3cc(C(=O)N(C)C)n(CCc4ccc(O)c(OC)c4)c3C[C@H]2CN1C(=O)c1ccccc1	1.71	0.245	0.735	1.27	1.27	-0.0157	1.03	0.245 (inactive)	1.7	0.372	-0.646	0.503 (inactive)	0.459 (inactive)	0.689 (inactive)	1.01	-0.849 (inactive)	1.42	0.446	0.237	1.25
O=C1C2C=CC(C(O)c3ccc(Br)cc3)N(Nc3ccccc3F)C2C(=O)N1c1ccccc1 (stereo not given)	-0.436	0.536	0.0181	0.178	0.776	1.11	1.06	-1.55 (inactive)	0.68	-0.0346	0.566	-1.16 (inactive)	-0.435 (inactive)	-1.26 (inactive)	2.97	0.569 (inactive)	-0.103	-0.231	0.626	-0.112
COc1ccc([Si](C)(C)[C@H]2[C@H](CCO)O[C@@]3(C(=O)N(Cc4cccc(N5C(=O)COc6ccccc65)c4)c4ccccc43)[C@@H]2C)cc1	0.295	0.15	-0.0877	0.126	-0.298	0.727	0.828	-2.07 (inactive)	-0.203	-0.333	0.911	1.5 (inactive)	-0.845 (inactive)	16.8 (active)	0.795	1.98 (inactive)	-0.0021	0.164	0.14	-0.148
Cc1cc(C)cc(N2C(=O)CSC2c2cccc([N+](=O)[O-])c2)c1 (stereo not given)	-0.0703	0.571	-0.0036	0.887	1.17	1.4	1.21	1.07 (inactive)	0.712	-0.0994	1.56	0.0032 (inactive)	0.223 (inactive)	1.37 (inactive)	2.39	1.58 (inactive)	0.154	0.713	1.04	0.213
COCCOC(=O)N1C(=O)[C@@]2(c3cc(C#CC4=CCCCC4)ccc31)[C@H](c1ccc(OCCO)cc1)N1[C@H](c3ccccc3)[C@H](c3ccccc3)OC(=O)[C@H]1[C@@H]2C(=O)NC[C@H](O)c1ccccc1	0.82	0.366	-0.0032	0.246	1.24	-0.118	1.15	0.745 (inactive)	1.44	0.187	1.54	2.04 (inactive)	0.798 (inactive)	5.7 (inactive)	2.6	0.546 (inactive)	0.789	1.11	1.07	0.108
